An excerpt weighted towards active compounds, which were near 0.63% of everything screened.
PKM2 activator: PKM2 (human) enzyme activation; P14618; purified PKM2, Kinase-Glo ATP luminescence, activation; response scale: 0% is enzyme alone, no compound; Potency, µM (titrated, usually from 57.5 µM), for inactives: top-dose activation, usual class: activators; 260,000 compounds, 0.34% hits; AID 1631; note: nearly all actives have a fitted effect of over 55% in size
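Kinase-Glo luminescence reports ATP generated from ADP (0.1 mM) and PEP (0.5 mM) by purified hPK-M2 after 1 h at room temperature, pH 7.2 imidazole buffer; intermediate enzyme activity allows detecting inhibitors and activators.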
GAA inhib: inhibitors of human lysosomal alpha-glucosidase. purified human GAA, 4-MU-alpha-glucoside fluorescence. 200,000 compounds, 0.005% hits. Potency, µM (highest dose often 76.9 µM), for inactives: at the top dose activity change, negative = inhibition, hits mostly inhibitors. AID 1466;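 note: plate controls were uninhibited enzyme wells for no effect and no-enzyme background for full effect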
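Human alpha-glucosidase, 4 nM, pre-mixed with test compounds before 400 uM 4-methylumbelliferyl substrate; 20 min room temperature at pH 5.0. Fluorescence read after pH 10 stop; AC50 values from Hill-equation fits.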
GALK inh: blocks human galactokinase activity; 270,000 compounds, 0.007% hits; Purified GALK, Kinase-Glo residual ATP luminescence; Potency, µM (titrated, usually from 57.5 µM), without a hit: top-dose activity change, negative = inhibition, most hits filed as inhibitors; P51570
Target sequence (P51570 whole entry, looked up): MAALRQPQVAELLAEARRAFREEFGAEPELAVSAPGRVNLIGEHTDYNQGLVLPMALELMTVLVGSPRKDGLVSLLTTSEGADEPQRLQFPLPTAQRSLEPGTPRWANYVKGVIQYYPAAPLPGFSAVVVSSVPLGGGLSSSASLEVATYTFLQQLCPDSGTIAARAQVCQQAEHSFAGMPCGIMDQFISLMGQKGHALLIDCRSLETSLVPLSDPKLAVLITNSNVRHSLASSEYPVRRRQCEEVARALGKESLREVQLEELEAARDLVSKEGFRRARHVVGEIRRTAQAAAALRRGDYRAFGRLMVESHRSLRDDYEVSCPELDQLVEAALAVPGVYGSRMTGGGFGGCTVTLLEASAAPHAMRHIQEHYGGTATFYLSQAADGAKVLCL
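Luminescence from leftover ATP (Ultra-Glo luciferase/luciferin) served as read-out after a 1 h room-temperature reaction of 5 nM GALK with 35 uM ATP and 100 uM galactose.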
GAA glycogen: alters human alpha-glucosidase cleavage of glycogen. Potency, µM (highest dose often 76.4 µM), without a hit: at the highest dose activity change, negative = inhibition, most hits filed as inhibitors. P10253. recombinant GAA, glycogen substrate, Amplex Red glucose oxidase fluorescence. 300,000 compounds, 0.38% hits;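 note: 0% = full enzyme reaction and -100% = no-enzyme basal signal; the screen sought inhibitors and activators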
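Natural-substrate format: glycogen cleavage by 4 nM human enzyme, glucose read by Amplex Red coupling (Ex 573, Em 610 nm). Normalized to enzyme and no-enzyme controls.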
GAA spleen mod: lysosomal alpha-glucosidase (human) modulation; P10253; human spleen homogenate, 4-MU-alpha-glucoside fluorescence; Potency, µM (top dose mostly 79.9 µM), inactives show at the highest dose activity change, negative = inhibition, hits mostly inhibitors; 240,000 compounds, 0.006% hits;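 note: 0% = enzyme with vehicle and -100% = no enzyme basal signal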
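Human spleen homogenate (1 ug) with 4-methylumbelliferyl-alpha-D-glucopyranoside (1 mM final) in 50 mM citrate/phosphate pH 5.0, 0.01% Tween-20; 40 min at 37 C. Stopped at pH 10; 4-MU fluorescence Ex 365/Em 440 nm; AC50 by Hill fit.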
Active calls of the source: *; ? = inconclusive; . = no result shown; [ ] = dose if it differs, or a comment. Calls come from the whole dose curve; as a rule, active = well fitted curve in the direction sought with a large enough effect; inconclusive = small, poorly fitted or top-dose-only effect, or another doubt; inactive = no such curve, though single readings can be large; an effect the other way counts as inactive or inconclusive. Unless noted, % is set by controls: 0 for no effect and ±100 for the full control effect; potency is the fitted concentration of half-maximal effect.

SMILES	PKM2 activator	GAA inhib	GALK inh	GAA glycogen	GAA spleen mod
c1ccc2c(c1)OCCOCCOCCOCCO2	.	.	.	.	10.0%
Cc1ccc(-n2c(SCC(=O)NCc3ccco3)nc3nc4c(cc3c2=O)COC(C)(C)C4)cc1	14.1µM*	-3.7%	1.2%	-17.3%	2.6%
O=C(CCS(=O)(=O)c1nc(-c2ccc3c(c2)OCO3)cc(C(F)(F)F)n1)Nc1ccccc1C(F)(F)F	.	.	.	-7.8%[76.3 µM]	.
O=C(Nc1ccccc1C(F)(F)F)c1ccc2oc(=O)c(S(=O)(=O)c3ccc(F)cc3)cc2c1	.	.	.	16.3%[76.3 µM]	.
COc1ccccc1NC(=O)c1[nH]c(C)c(C(C)=O)c1C	7.4%	-3.7%	0.9%	11.2%	0.9%
N#CCc1ccc(NS(=O)(=O)c2cccs2)cc1	17.8µM*	-5.9%	4.7%	5.2%	-3.6%
CC(=O)N1CCN(S(=O)(=O)c2ccc3c(c2)CC(=O)N3)CC1	.	.	.	11.9µM*	.
C/C(=C\C(=O)c1ccccc1)Nc1ccc2c(c1)OCO2	-10.5%	4.1%	0.1%	15.8µM*	3.6%
O=C(Cc1ccccc1)Nc1cccc(N2C(=O)C=CC2=O)c1	2.82µM*	2.3%	1.9%	0.2%	-1.5%
COc1ccc(-n2cc(CNCCc3ncc(C)[nH]3)c(-c3ccccc3Cl)n2)cc1	-4.1%	-2.5%	10.0%	7.08µM*	-2.0%
CC1Cc2ccccc2N1c1ncnc2c1nnn2Cc1ccccc1Cl (centres undefined)	-1.9%	3.3%	-0.2%	2.4%	-3.0%
COc1ccc(S(=O)(=O)Nc2cc(S(=O)(=O)c3ccccc3)c(O)cc2C)cc1	.	.	-1.0%	0.8%	.
CC(C)(C)NC(=O)c1cc(C(C)(C)C)c(O)c(C(C)(C)C)c1	4.5%	0.3%	2.8%	-3.7%	4.1%
Cc1cc(-c2nnc(SCC(=O)Nc3nccs3)o2)no1	15.8µM*	.	-0.9%	2.7%	-1.8%
CCOC(=O)C1CCCN(c2c(C(=O)c3ccccc3)cnc3ccc(OC)cc23)C1 (centres undefined)	7.0%	-3.8%	-1.3%	-15.2%	-0.8%
Cc1c(CNCc2ccc(Cl)cc2)c(C(=O)O)c(C)n1Cc1ccc(F)cc1	.	.	.	-13.3%[76.3 µM]	.
O=C(c1ccncc1)N1N=C(c2ccc(Br)cc2)CC1c1ccccc1O (centres undefined)	7.94µM*	.	15.4%	.	.
Cc1ccc(S(=O)(=O)/N=c2\sccn2C)cc1	17.8µM*	0.2%	-0.7%	-9.5%	7.5%
O=S(=O)(c1ccc(Cl)cc1)c1nc(-c2cccs2)oc1SCc1ccccc1F	.	.	.	-9.9%[76.3 µM]	.
Cn1c(=O)n(C)c2cc(NS(=O)(=O)c3ccccc3)ccc21	18.3%	.	4.6%	0.0%[76.3 µM]	.
COc1ccccc1N1CCN(C(=O)c2ccc(NS(=O)(=O)c3ccc(C)cc3)cc2)CC1	8.91µM*	7.1%	8.1%	6.4%	3.7%
COc1ccc(C(=O)N(Cc2ccco2)Cc2cccs2)c(O)c1	3.8%	7.4%	0.6%	-8.8%	-3.0%
CCOC(=O)N1CCN(C(=O)Nc2sc3nc4n(c(=O)c3c2C)CCC(C)CC4)CC1 (centres undefined)	1.7%	-10.4%	-0.7%	31.6µM*	-4.1%
COC(=O)c1c(N2C(=O)CC(Sc3ccccc3C(=O)O)C2=O)sc(C)c1C (centres undefined)	-9.6%	11.4%	0.4%	-13.2%	2.4%
Cc1onc(-c2ccccc2)c1CNS(=O)(=O)c1ccccc1	10.2%	-4.3%	-0.9%	8.8%	3.0%
SMILES	PKM2 activator	GAA inhib	GALK inh	GAA glycogen	GAA spleen mod
COc1cccc(Cn2c(C)c(CNCc3ccccc3Cl)c(C(=O)O)c2C)c1	.	.	.	13.6%[76.3 µM]	.
COc1ccc(Nc2nc(C)c(-c3ccccc3)s2)cc1	-14.3%	-9.1%	-0.2%	14µM*	-2.3%
c1cc(CNc2ccc3c(c2)OCO3)ccn1	-2.6%	-3.3%	2.0%	31.6µM*	-7.9%
CCCCn1cc(S(=O)(=O)c2ccc(CC)cc2)c(=O)c2cc(F)c(N3CCCC(C)C3)cc21 (centres undefined)	.	.	.	-9.0%[76.3 µM]	.
CC1(C)CC(=O)c2c(oc3cc(O)c(O)cc23)C1	22.0%	-5.0%	-1.2%	7.94µM*	-6.0%
Cc1cccc(N(C)S(=O)(=O)c2cc3c(cc2C)n(C)c(=O)c(=O)n3C)c1	10µM*	.	.	12.9%[76.3 µM]	.
Cn1c(CSCc2ccc(Cl)cc2Cl)n[nH]c1=S	28.2µM*	-5.1%	3.6%	?	-11.6%
CCN(CC)c1ccc(/C=N/Nc2nc(C)cc(C)n2)cc1	1.6%	.	0.1%	11.2µM*	4.1%
Cc1ccc(/C=C2/NC(=O)N(c3ccccc3)C2=O)o1	?	-2.4%	-1.3%	?	-6.8%
COc1ccc(C(=O)/C=C/C(=O)N(CC(=O)NCCC(C)C)Cc2cccs2)c(O)c1	22.4µM*	?	-0.5%	-8.0%	-1.2%
CCOc1cc(/C=C/c2cc(C(=O)O)c3ccccc3n2)ccc1OC	-4.9%	3.1%	1.6%	4.6%	-0.5%
Cc1cc(=O)[nH]c(SCc2cn3ccccc3n2)n1	14.1µM*	-0.1%	10.2%	4.5%	-0.8%
COc1cccc(CNC(=O)c2ccc(NC(=O)N3CC(C)Sc4ccccc43)cc2)c1 (centres undefined)	.	.	.	4.0%[76.3 µM]	.
CC(=O)Nc1sc(N/N=C/c2ccccc2)nc1-c1ccc(C)cc1	?	.	-4.3%	?	11.0%
COc1ccccc1C1Nc2cccc3cccc(c23)N1	13.4%	-3.3%	-1.5%	15.7µM*	0.1%
COc1cccc(CNC(=O)CN2C(=O)CCCc3ccccc32)c1OC	.	.	.	-5.7%[76.3 µM]	.
O=c1c2ccccc2[nH]c(=S)n1Cc1cccnc1	25.1µM*	-4.5%	6.0%	6.7%	-2.9%
COc1cc(CNc2ccc(N3CCOCC3)cc2)cc(Br)c1OC	13.7%	3.0%	3.0%	44.7µM*	-20.3%
Cc1cc2c(cc1S(=O)(=O)N(C)c1ccccc1)n(C)c(=O)n2C	12.6µM*	.	-2.5%	-6.6%[76.3 µM]	.
CC1(C)Cc2c(cnn2-c2ccc(F)cc2)C(NC(=O)CCc2ccncc2)C1 (centres undefined)	0.7%	.	.	28.2µM*	.
C=CCn1c(SCC(=O)N2CCOCC2)nc2scc(-c3ccco3)c2c1=O	14.1µM*	-0.9%	6.1%	15.4%	-0.9%
[O-]/[N+](=C\c1ccccc1)[C@@H]1CCCC[C@@H]1/[N+]([O-])=C/c1ccccc1	-3.7%	6.7%	-0.5%	39.8µM*	2.5%
O=C(c1ccc(Cn2cc(Br)cn2)cc1)N1CCN(c2ccccc2)CC1	4.47µM*	1.6%	-0.8%	-6.7%	-18.5%
CN(C)c1ccc(NC(=O)N2CCOCC2)cc1	-2.2%	1.8%	3.2%	12.6µM*	9.5%
Cc1nc2c(c(C)nn2C(C)(C)C)c(C)c1CCC(=O)Nc1ccc(F)cc1	.	.	.	-10.9%[76.3 µM]	.
CCC(Cc1ccccc1)NC(=O)c1csc2c1CCCCC2 (centres undefined)	.	.	.	-4.5%[76.3 µM]	.
S=C(c1ccc(-c2ccc(Cl)cc2Cl)o1)N1CCCCC1	6.1%	4.8%	-1.5%	0.5%	-3.3%
CC1=Nc2cc(C(=O)NCCc3ccc(Cl)cc3)ccc2Sc2c(C)ccc(C)c21	.	.	.	0.0%[76.3 µM]	.
CCc1ccc(CN(Cc2cn[nH]c2-c2ccc(OC)cc2)C(=O)Nc2cc(Cl)ccc2OC)cc1	.	.	.	11.4%[76.3 µM]	.
